Source: PubChem BioAssay (Tox21)
Records with an inconclusive call do not appear. Activity calls are given as the source filed them. Unless noted, calls follow the shape of the dose curve; as a rule, active = well fitted curve in the direction sought with a large enough effect in the repeat runs; inconclusive = weak or mixed curves; inactive = no such curve, though single readings can be large; an effect the other way counts as inactive or inconclusive.

How the values were obtained:
[1] = qHTS assay to identify small molecule agonists of the hypoxia (HIF-1) signaling pathway - cell viability counter screen (AID 1224844; calls by dose curve; also: nearly all actives have a fitted effect of over 50% in size); conditions: HRE-bla ME-180 viability, CellTiter-Glo luminescence, 17 h; series mostly up to 76.8 µM
Outline: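 Multiplexed with the HRE beta-lactamase assay, this viability read used CellTiter-Glo luminescence (30 min, RT) on HRE-bla ME-180 cells treated 17 hrs with compounds in 0.5% dialyzed FBS medium.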

[2] = qHTS assay to identify small molecule agonists of H2AX (AID 1224845; active = well fitted activation curve with a large enough effect in the signal ratio in the repeat runs, not every such curve was filed as active; the % refers to the signal ratio); conditions: CHO-K1 phospho-H2AX Ser139 HTRF, 3 h; series mostly up to 154 µM
Outline: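 Wild-type CHO-K1 cells plated overnight, then exposed 3 hr at 37C to compounds at 15 concentrations (0.76% DMSO). Lysed, then HTRF anti-pH2AX(S139)-cryptate/anti-H2AX-d2 detection after 24 hr at room temperature; emissions 665 and 620 nm.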

[3] = qHTS assay to identify small molecule agonists of the estrogen related receptor (ERR) signaling pathway from Tox21 library (AID 1224849; calls by dose curve; also: nearly all actives have a fitted effect of over 15% in size); conditions: ERR reporter cell line, ONE-Glo luciferase, 18 h; at 92.4 µM (top of the series) unless noted
Outline: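 Six hours post-seeding at 37 C/5% CO2, ERR cells receive DMSO-solubilised compounds; after 18 h at 37 C, ONE-Glo reagent is applied and luminescence recorded.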

[4] = qHTS RealTime-Glo MT Cell Viability Assay in HepG2 cells - 24 hour (AID 1224867); conditions: RealTime-Glo luminescence; series mostly up to 76.8 µM; also: nearly all actives have a fitted effect of over 50% in size
Outline: (§1)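 HepG2 cells were seeded at 600 cells/well together with NanoLuc luciferase and a cell-permeant prosubstrate, preincubated 5 h at 37 C/5% CO2, then pin-dosed with compounds in DMSO. Nonlytic luminescence from viable cells was read at each time point.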

[5] = A CellTox Green Cytotoxicity Assay to monitor cytotoxicity in HEK293 cells - 0 hour (AID 1224869); conditions: CellTox Green fluorescence; series mostly up to 76.8 µM; also: nearly all actives have a fitted effect of over 50% in size
Outline: (§2)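 Seeding of HEK293 cells together with cytotoxicity dye preceded a 5 h incubation at 37 C/5% CO2. Test compounds in DMSO were then added and fluorescence monitored across 40 h.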

[6] = A CellTox Green Cytotoxicity Assay to monitor cytotoxicity in HEK293 cells - 40 hour (AID 1224871); conditions: CellTox Green fluorescence; series mostly up to 76.8 µM; also: nearly all actives have a fitted effect of over 45% in size
Outline: as §2

[7] = qHTS RealTime-Glo MT Cell Viability Assay in HEK293 cells - 16 hour (AID 1224872); conditions: RealTime-Glo luminescence; series mostly up to 76.8 µM; also: top concentration of the series differs between compounds; nearly all actives have a fitted effect of over 50% in size
Outline: (§3)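 HEK293 cells were seeded at 600 cells/well together with NanoLuc luciferase and cell-permeant prosubstrate, preincubated 5 h at 37 C/5% CO2, then given compound in DMSO by pintool. Luminescence from viable-cell prosubstrate reduction was read repeatedly over 40 h.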

[8] = qHTS RealTime-Glo MT Cell Viability Assay in HepG2 cells - 8 hour (AID 1224873); conditions: RealTime-Glo luminescence; series mostly up to 76.8 µM; also: nearly all actives have a fitted effect of over 55% in size
Outline: (§4)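 HepG2 cells mixed with RealTime-Glo MT reagents (NanoLuc plus cell-permeant prosubstrate) were seeded at 600 cells/well, incubated 5 h at 37 C/5% CO2, then pinned with compounds in DMSO; nonlytic luminescence tracked viability during 40 h treatment.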

[9] = A CellTox Green Cytotoxicity Assay to monitor cytotoxicity in HEK293 cells - 24 hour (AID 1224875); conditions: CellTox Green fluorescence; series mostly up to 76.8 µM; also: nearly all actives have a fitted effect of over 45% in size
Outline: as §2

[10] = A CellTox Green Cytotoxicity Assay to monitor cytotoxicity in HepG2 cells - 16 hour (AID 1224876); conditions: CellTox Green fluorescence; series mostly up to 76.8 µM; also: nearly all actives have a fitted effect of over 45% in size
Outline: (§5)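 Nonlytic assay: viable cells exclude the dye, so fluorescence scales with cell death. HepG2 at 600 cells/well, compounds added after 5 h, signal read across 40 h.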

[11] = A CellTox Green Cytotoxicity Assay to monitor cytotoxicity in HepG2 cells - 24 hour (AID 1224878); conditions: CellTox Green fluorescence; series mostly up to 76.8 µM; also: nearly all actives have a fitted effect of over 45% in size
Outline: as §5

[12] = qHTS RealTime-Glo MT Cell Viability Assay in HEK293 cells - 0 hour (AID 1224880); conditions: RealTime-Glo luminescence; series mostly up to 76.8 µM
Outline: (§6)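 Tox21 screen in HEK293 using RealTime-Glo MT chemistry, with cells and reagent co-dispensed. Luminescence proportional to viable cell number was captured at intervals during 40 h compound exposure at 37 C.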

[13] = qHTS assay to identify small molecule agonists of H2AX - cell viability counter screen (AID 1224847; calls by dose curve; also: top concentration of the series differs between compounds; nearly all actives have a fitted effect of over 30% in size); conditions: CHO-K1 viability, CellTiter-Glo luminescence, 3 h; series mostly up to 154 µM
Outline: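 CHO-K1 cells plated overnight at 37C, then exposed 3 h at 37C to compounds at 15 concentrations (0.76% DMSO final). Viability by CellTiter-Glo luminescence after 30 min at room temperature.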

[14] = qHTS RealTime-Glo MT Cell Viability Assay in HEK293 cells - 32 hour (AID 1224868); conditions: RealTime-Glo luminescence; series mostly up to 76.8 µM
Outline: as §3

[15] = qHTS RealTime-Glo MT Cell Viability Assay in HEK293 cells - 40 hour (AID 1224874); conditions: RealTime-Glo luminescence; max response: active compounds read low; also: nearly all actives have a fitted effect of over 50% in size
Outline: as §6

[16] = qHTS RealTime-Glo MT Cell Viability Assay in HepG2 cells - 32 hour (AID 1224877); conditions: RealTime-Glo luminescence; series mostly up to 76.8 µM; also: nearly all actives have a fitted effect of over 55% in size
Outline: as §1

[17] = qHTS RealTime-Glo MT Cell Viability Assay in HepG2 cells - 40 hour (AID 1224870); conditions: RealTime-Glo luminescence; series mostly up to 76.8 µM; also: nearly all actives have a fitted effect of over 50% in size
Outline: as §4

[18] = A CellTox Green Cytotoxicity Assay to monitor cytotoxicity in HepG2 cells - 40 hour (AID 1224879); conditions: CellTox Green fluorescence; series mostly up to 76.8 µM; also: nearly all actives have a fitted effect of over 40% in size
Outline: as §5

[19] = qHTS assay to identify small molecule agonists of the hypoxia (HIF-1) signaling pathway (AID 1224846; active = well fitted activation curve with a large enough effect in the signal ratio in the repeat runs, not every such curve was filed as active; the % refers to the signal ratio); conditions: HRE-bla ME-180 cells, beta-lactamase ratio, 17 h; series mostly up to 76.8 µM
Outline: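 Hypoxia-pathway activation was scored as increased beta-lactamase from an HRE-controlled reporter in ME-180 cells; plated at 2,000 cells per well with 0.5% dialyzed FBS, they were exposed 17 hrs to compounds and then given CCF4-AM.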

[20] = qHTS assay to identify small molecule antagonists of the estrogen related receptor (ERR) signaling pathway from Tox21 library (AID 1224848); conditions: ERR reporter cell line, luciferase antagonist mode, 18 h; series mostly up to 92.4 µM; also: nearly all actives have a fitted effect of over 50% in size
Outline: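 Cells: ERR line, 2,000/well; 6 h preincubation 37 C/5% CO2. Cpd in DMSO via pin tool; 18 h, 37 C. ONE-Glo, 30 min RT, luminescence.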
% is scaled to controls: 0 for no effect and ±100 for the full control effect.

O=C(Nc1ccccc1)c1ccccc1O
inactive: Potency [1] | Potency [2] | activity change, positive = activation [3] -30.7% | Potency [4] | Potency [5] | Potency [6] | Potency [7] | Potency [8] | Potency [9] | Potency [10] | Potency [11] | Potency [12]

O=C(O)C1(C(=O)O)CCC1.[NH2-].[NH2-].[Pt+2]
inactive: Potency [1] | Potency [2] | Potency [13] | Potency [4] | Potency [14] | Potency [5] | Potency [6] | Potency [7] | max response [15] -1.65% | Potency [9] | Potency [10] | Potency [16] | Potency [11] | Potency [12]

NCC(=O)CCC(=O)O
inactive: Potency [1] | Potency [2] | Potency [13] | Potency [4] | Potency [14] | Potency [5] | Potency [17] | Potency [6] | Potency [7] | Potency [8] | max response [15] 7.89% | Potency [9] | Potency [16] | Potency [11] | Potency [18] | Potency [12]

Clc1ccc(Cn2c(CN3CCCC3)nc3ccccc32)cc1
inactive: Potency [1] | Potency [2] | Potency [13] | Potency [17] | Potency [8] | Potency [9] | Potency [10] | Potency [16] | Potency [11] | Potency [18] | Potency [12]

CCCCCCCC#N
inactive: Potency [1] | Potency [19] | Potency [13] | Potency [20] | Potency [4] | Potency [14] | Potency [17] | Potency [6] | Potency [7] | max response [15] -4.16% | Potency [9] | Potency [10] | Potency [16] | Potency [11] | Potency [18] | Potency [12]

C[C@@H](c1ncncc1F)C(O)(Cn1cncn1)c1ccc(F)cc1F (stereo partly drawn)
inactive: Potency [1] | Potency [19] | Potency [13] | Potency [20] | activity change, positive = activation [3] -0.316% [at 42.5 µM] | Potency [14] | Potency [5] | Potency [17] | Potency [6] | Potency [7] | Potency [8] | max response [15] 3.08% | Potency [9] | Potency [10] | Potency [16] | Potency [11] | Potency [18] | Potency [12]

CCC(C)O (stereo not drawn)
inactive: Potency [1] | Potency [19] | Potency [13] | Potency [20] | activity change, positive = activation [3] 0.0918% | Potency [4] | Potency [14] | Potency [5] | Potency [17] | Potency [6] | Potency [7] | Potency [8] | max response [15] 7.73% | Potency [9] | Potency [10] | Potency [16] | Potency [11] | Potency [18] | Potency [12]

O=C1CCC(=O)O1
inactive: Potency [1] | Potency [19] | Potency [13] | Potency [20] | activity change, positive = activation [3] 5.7% | Potency [4] | Potency [14] | Potency [5] | Potency [17] | Potency [6] | Potency [7] | Potency [8] | max response [15] 3.63% | Potency [9] | Potency [10] | Potency [16] | Potency [11] | Potency [12]

CCCCNc1ccc(C(=O)OCCOCCOCCOCCOCCOCCOCCOCCOCCOC)cc1
inactive: Potency [1] | Potency [2] | Potency [13] | activity change, positive = activation [3] -27.3% [at 42.5 µM] | Potency [4] | Potency [17] | Potency [6] | Potency [8] | Potency [9] | Potency [10] | Potency [16] | Potency [11] | Potency [18] | Potency [12]
